Assay results: PubChem BioAssay (NCATS)
Records with an inconclusive call do not appear. The source made the active and inactive calls. Unless noted, calls come from the whole dose curve; as a rule, active = well fitted curve in the direction sought with a large enough effect; inconclusive = small, poorly fitted or top-dose-only effect, or another doubt; inactive = no such curve, though single readings can be large; an effect the other way counts as inactive or inconclusive.

Tests used:
[1] = qHTS assay for small molecule antagonists of peroxisome proliferator-activated receptor delta signaling (AID 588535; active = well fitted inhibition curve with a large enough effect in the signal ratio, with a control signal flat, not every such curve was filed as active; the % refers to the signal ratio;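 for max response: cells co-treated with a PPAR-delta agonist as stimulator during compound exposure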); settings: HEK293T PPARd-UAS-bla, beta-lactamase FRET ratio, 18 h; 460 nm channel
Method in brief: (§1)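 Antagonist-mode qHTS using GeneBLAzer PPAR-delta-UAS-bla HEK293T cells; compound exposure 18 hrs at 37 C over a titration. Ratiometric CCF4 fluorescence at 460/530 nm; concentration-response points fitted to the Hill equation.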

[2] = target: Peroxisome proliferator-activated receptor delta (Homo sapiens) (UniProt Q03181); experiment: as above
Method in brief: as §1

[3] = target: Vitamin D3 receptor (Homo sapiens) (UniProt P11473); experiment: qHTS assay for small molecule antagonists of vitamin D receptor signaling (AID 588541; calls by dose curve;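 note: receptor activated by calcitriol during compound treatment; series mostly up to about 77 µM; % is set by controls: 0 for no effect and ±100 for the full control effect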)
Method in brief: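 Antagonist-mode beta-lactamase reporter assay: HEK293T VDR-UAS-bla cells were exposed to titrated compound alongside 1-alpha,25-dihydroxyvitamin D3 at 3 nM final for 16 h. Values were normalized to the 50 nM agonist control and DMSO basal, with IC50 and efficacy from Hill equation fits.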

[4] = target: Vitamin D3 receptor (Homo sapiens) (UniProt P11473); experiment: qHTS assay for small molecule agonists of vitamin D receptor signaling (AID 588543; calls by dose curve;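 note: 0% = DMSO basal and 100% = reference agonist control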)
Method in brief: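 β-lactamase reporter, VDR-UAS-bla HEK293T, agonist mode. Cells plated 5 h at 37 °C, compound titration 16 h at 37 °C, CCF4 dye 2 h RT, ratio 460/530 nm. Hill fit → EC50, efficacy vs 50 nM 1α,25-(OH)2D3.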

[5] = target: Thyroid hormone receptor beta (Homo sapiens) (UniProt P10828); experiment: qHTS assay for small molecule agonists of thyroid hormone receptor beta signaling (AID 588545; calls by dose curve)
Method in brief: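 Cells (2500/well) were seeded, incubated 4 hrs at 37 C, dosed with a compound series, incubated 18 hrs, loaded with CCF4 dye for 2 hrs at RT, then read for fluorescence. Data were scaled between DMSO (0%) and 10 nM T3 (100%).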

[6] = qHTS assay for small molecule antagonists of retinoid X receptor alpha signaling (AID 588546; active = well fitted inhibition curve with a large enough effect in the signal ratio, with a control signal flat, not every such curve was filed as active; the % refers to the signal ratio;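 note: cells stimulated with 9-cis-retinoic acid as agonist; % is set by controls: 0 for no effect and ±100 for the full control effect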); settings: HEK293T RXRa-UAS-bla, beta-lactamase ratio, antagonist mode; measured here: W530 green channel, cytotoxicity proxy
Method in brief: (§2)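 Beta-lactamase reporter inhibition, read as CCF4 fluorescence ratio (ex 405, em 460/530 nm) after 2 h at RT. HEK293T UAS-bla cells, 2500/well, were stimulated with 9-cis-RA at 500 or 100 nM final alongside test compound for 18 h at 37 C.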

[7] = target: Retinoic acid receptor RXR-alpha (Homo sapiens) (UniProt P19793); experiment: as above; settings: HEK293T RXRa-UAS-bla, beta-lactamase ratio, antagonist mode
Method in brief: as §2

[8] = target: Thyroid hormone receptor beta (Homo sapiens) (UniProt P10828); experiment: qHTS assay for small molecule antagonists of thyroid hormone receptor beta signaling (AID 588547; active = well fitted inhibition curve with a large enough effect in the signal ratio, with a control signal flat, not every such curve was filed as active; the % refers to the signal ratio;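 note: cells stimulated with 0.4 nM T3 agonist during compound exposure; series mostly up to about 77 µM; % is set by controls: 0 for no effect and ±100 for the full control effect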); settings: TR-UAS-bla HEK293, beta-lactamase ratio, antagonist mode, 18 h
Method in brief: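 Inhibition of T3-driven (0.4nM final) beta-lactamase reporter activity was measured over 0.59 nM to 92 uM compound after 18 h at 37 C. The cells were GripTite HEK293 TR-UAS-bla in charcoal/dextran-stripped serum, with CCF4 ratio read-out and IC50 from Hill fits.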

[9] = qHTS assay for environmental chemicals that activate the Aryl hydrocarbon Receptor (AhR) signaling pathway (AID 651777); settings: 1A2-DRE human hepatoma cells, luciferase, 24 h; activation: stronger effect = higher value; note: % of control where 0% means no effect; nearly all actives have a fitted effect of over 15% in size
Method in brief: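 Following a 24 hr incubation with test chemicals at 37 C and 5% CO2, 1A2-DRE human hepatoma cells received One-Glo reagent; after 30 min at room temperature, luciferase output reflected CYP1A2 induction via AhR.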

[10] = target: Peroxisome proliferator-activated receptor alpha (Homo sapiens) (UniProt Q07869); experiment: qHTS assay for small molecule agonists of the peroxisome proliferator-activated receptor alpha (PPARalpha) signaling pathway (AID 651778); settings: PathHunter PPARalpha complementation, chemiluminescence, 6 h; max response: stronger effect = higher value; note: % of control where 0% means no effect
Method in brief: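 Chemiluminescence from complemented enzyme reported PPARalpha activation in cells after 6 hr of compound treatment at 37 C. The detection reagent was incubated for 60 min at room temperature, and compounds were scored as agonists.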

[11] = qHTS assay for small molecule agonists of the antioxidant response element (ARE) signaling pathway measured by Nrf2-dependant transcriptional activity (AID 720636; active = well fitted curve in the direction sought with a large enough effect in the repeat runs; an effect the other way counts as inactive or inconclusive;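 note: HepG2 cells with an ARE-driven luciferase reporter; % of control where 0% means no effect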)
Method in brief: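 ONE-Glo luminescence, read 30 min after reagent addition at room temperature, reflected ARE reporter activity in HepG2 cells that had been incubated with compound for 16 hr at 37 C in 1% dialyzed FBS.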

[12] = qHTS assay for small molecule agonists of the antioxidant response element (ARE) signaling pathway measured by Nrf2-dependant transcriptional activity - cell viability counter screen (AID 720653; active = well fitted curve in the direction sought with a large enough effect in the repeat runs; an effect the other way counts as inactive or inconclusive; note: % is set by controls: 0 for no effect and ±100 for the full control effect); settings: ARE-bla HepG2 viability, CellTiter-Glo ATP luminescence, 16 h; max response: stronger effect = lower value
Method in brief: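 Cytotoxicity counter screen: intracellular ATP quantified by CellTiter-Glo luminescence in the same ARE-bla HepG2 plates, after 16 h compound exposure and a 2 h beta-lactamase substrate step.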

[13] = qHTS assay for cell viability of HEK293 cells (AID 743288); settings: ATP luminescence (CellTiter-Glo), 18 h; max response: stronger effect = lower value; note: % is set by controls: 0 for no effect and ±100 for the full control effect; nearly all actives have a fitted effect of over 50% in size
Method in brief: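 ATP luminescence (CellTiter-Glo) reports metabolically competent cell number after parental HEK293 cells, 2,000/well, were treated with DMSO-dissolved compounds for 18 h at 37 C; reagent incubation 30 min, room temperature.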

[14] = qHTS assay for cell viability of the p53RE-bla HCT-116 cell line (AID 743292); note: % is set by controls: 0 for no effect and ±100 for the full control effect; nearly all actives have a fitted effect of over 55% in size
Method in brief: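 After plating at 4,000 cells per well and a 5 h rest at 37 C, HCT-116 cells carrying p53RE-bla received test chemicals in DMSO. Sixteen hours later at 37 C, CellTiter-Glo was added and luminescence recorded following 30 min at room temperature.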

[15] = qHTS assay for small molecule activators of the human pregnane X receptor (PXR) signaling pathway (AID 720659; call rule not given here; note: 0% is about no effect)
[16] = qHTS assay for small molecule activators of the p53 signaling pathway (AID 651743; active = well fitted activation curve with a large enough effect in the signal ratio, not every such curve was filed as active; the % refers to the signal ratio; note: series mostly up to about 92 µM; % of control where 0% means no effect); settings: HCT-116 p53RE-bla, beta-lactamase FRET ratio, 16 h; activation: stronger effect = higher value
Method in brief: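 A beta-lactamase reporter under p53 response element control, stably carried by HCT-116 cells, reported pathway activation. Test compounds were applied for 16 hours at 37 C, and fluorescence was measured 2 hours after adding the B/G FRET substrate.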

[17] = target: Nuclear receptor subfamily 1 group I member 2 (Rattus norvegicus) (UniProt Q9R1A7); experiment: qHTS assay for small molecule activators of the rat pregnane X receptor (rPXR) signaling pathway (AID 651751; call rule not given here; note: 0% is about no effect); settings: rPXR reporter cells, luciferase (One-Glo), 24 h
[18] = qHTS assay for small molecule agonists of retinoid X receptor alpha signaling (AID 588544; calls by dose curve;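 for activation: 0% = DMSO basal wells and 100% = reference agonist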); settings: HEK293T RXRa-UAS-bla, beta-lactamase reporter, 18 h; 530 nm emission
[19] = target: Retinoic acid receptor RXR-alpha (Homo sapiens) (UniProt P19793); experiment: as above
[20] = qHTS assay for small molecule activators of the nuclear factor-kappa B (NF-kB) signaling pathway (AID 651749; active = well fitted activation curve with a large enough effect in the signal ratio; the % refers to the signal ratio; note: series mostly up to about 77 µM; % of control where 0% means no effect); settings: NF-kB-bla ME-180 cells, beta-lactamase FRET ratio, 16 h; activation: stronger effect = higher value
Method in brief: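 FRET-based beta-lactamase detection in ME-180 cells reports NF-kB response-element-driven transcription following overnight (16 hr) compound treatment.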

Chain of Thyroid hormone receptor beta (Homo sapiens) (P10828 whole entry, looked up): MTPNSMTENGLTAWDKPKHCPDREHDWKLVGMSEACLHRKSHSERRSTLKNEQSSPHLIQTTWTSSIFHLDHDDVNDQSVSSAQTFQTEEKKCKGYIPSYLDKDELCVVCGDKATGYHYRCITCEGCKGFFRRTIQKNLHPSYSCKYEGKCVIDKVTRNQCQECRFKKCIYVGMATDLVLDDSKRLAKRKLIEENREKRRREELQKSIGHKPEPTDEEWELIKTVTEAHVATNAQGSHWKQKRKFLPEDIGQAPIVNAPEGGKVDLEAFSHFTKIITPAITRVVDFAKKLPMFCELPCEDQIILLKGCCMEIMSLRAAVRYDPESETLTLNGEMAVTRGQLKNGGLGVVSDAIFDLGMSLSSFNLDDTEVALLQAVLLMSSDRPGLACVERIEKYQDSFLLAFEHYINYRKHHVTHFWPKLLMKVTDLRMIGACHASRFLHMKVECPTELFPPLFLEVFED
Chain of Peroxisome proliferator-activated receptor delta (Homo sapiens) (Q03181 whole entry, looked up): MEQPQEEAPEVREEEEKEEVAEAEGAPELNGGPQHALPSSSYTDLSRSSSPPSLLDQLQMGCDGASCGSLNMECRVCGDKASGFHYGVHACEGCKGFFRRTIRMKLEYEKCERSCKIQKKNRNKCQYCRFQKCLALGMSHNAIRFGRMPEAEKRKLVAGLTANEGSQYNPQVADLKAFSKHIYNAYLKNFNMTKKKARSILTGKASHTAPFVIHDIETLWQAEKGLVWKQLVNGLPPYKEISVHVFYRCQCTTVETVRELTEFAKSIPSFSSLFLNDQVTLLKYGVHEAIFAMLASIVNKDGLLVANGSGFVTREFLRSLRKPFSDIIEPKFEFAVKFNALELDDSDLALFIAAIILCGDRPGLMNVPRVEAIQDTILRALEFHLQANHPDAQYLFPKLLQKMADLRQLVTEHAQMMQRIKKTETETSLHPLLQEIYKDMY
Chain of Retinoic acid receptor RXR-alpha (Homo sapiens) (P19793 whole entry, looked up): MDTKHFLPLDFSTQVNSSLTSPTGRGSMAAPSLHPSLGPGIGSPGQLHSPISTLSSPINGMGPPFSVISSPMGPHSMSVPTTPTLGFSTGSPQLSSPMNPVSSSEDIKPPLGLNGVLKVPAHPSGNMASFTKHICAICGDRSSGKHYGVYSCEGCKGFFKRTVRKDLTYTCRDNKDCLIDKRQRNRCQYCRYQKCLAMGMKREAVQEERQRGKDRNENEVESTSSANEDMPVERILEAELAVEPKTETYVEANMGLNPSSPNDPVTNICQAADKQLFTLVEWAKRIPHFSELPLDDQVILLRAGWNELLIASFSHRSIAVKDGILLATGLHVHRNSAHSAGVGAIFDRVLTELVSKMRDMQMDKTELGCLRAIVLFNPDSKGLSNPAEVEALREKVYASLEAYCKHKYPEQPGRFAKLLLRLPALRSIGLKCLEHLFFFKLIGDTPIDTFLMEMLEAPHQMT
Chain of Peroxisome proliferator-activated receptor alpha (Homo sapiens) (Q07869 whole entry, looked up): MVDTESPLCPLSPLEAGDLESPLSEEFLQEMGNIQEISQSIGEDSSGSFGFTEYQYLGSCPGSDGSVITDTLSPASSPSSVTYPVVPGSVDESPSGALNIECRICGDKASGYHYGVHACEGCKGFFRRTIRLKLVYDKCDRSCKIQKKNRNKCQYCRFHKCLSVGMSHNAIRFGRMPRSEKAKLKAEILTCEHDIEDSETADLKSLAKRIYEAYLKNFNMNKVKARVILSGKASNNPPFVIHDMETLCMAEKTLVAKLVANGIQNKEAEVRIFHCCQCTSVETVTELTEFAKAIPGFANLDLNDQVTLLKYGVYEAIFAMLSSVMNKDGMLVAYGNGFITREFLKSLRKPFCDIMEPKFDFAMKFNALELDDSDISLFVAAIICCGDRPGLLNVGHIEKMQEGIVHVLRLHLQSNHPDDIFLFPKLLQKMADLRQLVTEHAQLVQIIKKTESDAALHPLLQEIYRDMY
Chain of Nuclear receptor subfamily 1 group I member 2 (Rattus norvegicus) (Q9R1A7 whole entry, looked up): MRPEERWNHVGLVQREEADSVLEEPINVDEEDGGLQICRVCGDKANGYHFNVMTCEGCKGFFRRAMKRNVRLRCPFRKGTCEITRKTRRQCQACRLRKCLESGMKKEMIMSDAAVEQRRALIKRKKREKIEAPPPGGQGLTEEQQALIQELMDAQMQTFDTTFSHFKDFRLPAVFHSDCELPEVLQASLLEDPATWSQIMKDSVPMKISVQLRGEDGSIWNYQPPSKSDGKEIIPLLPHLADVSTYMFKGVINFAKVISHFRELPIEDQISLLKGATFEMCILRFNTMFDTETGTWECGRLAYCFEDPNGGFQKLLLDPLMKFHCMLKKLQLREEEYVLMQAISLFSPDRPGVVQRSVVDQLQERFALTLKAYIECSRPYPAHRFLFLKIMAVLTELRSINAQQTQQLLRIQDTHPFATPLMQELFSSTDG
Chain of Vitamin D3 receptor (Homo sapiens) (P11473 whole entry, looked up): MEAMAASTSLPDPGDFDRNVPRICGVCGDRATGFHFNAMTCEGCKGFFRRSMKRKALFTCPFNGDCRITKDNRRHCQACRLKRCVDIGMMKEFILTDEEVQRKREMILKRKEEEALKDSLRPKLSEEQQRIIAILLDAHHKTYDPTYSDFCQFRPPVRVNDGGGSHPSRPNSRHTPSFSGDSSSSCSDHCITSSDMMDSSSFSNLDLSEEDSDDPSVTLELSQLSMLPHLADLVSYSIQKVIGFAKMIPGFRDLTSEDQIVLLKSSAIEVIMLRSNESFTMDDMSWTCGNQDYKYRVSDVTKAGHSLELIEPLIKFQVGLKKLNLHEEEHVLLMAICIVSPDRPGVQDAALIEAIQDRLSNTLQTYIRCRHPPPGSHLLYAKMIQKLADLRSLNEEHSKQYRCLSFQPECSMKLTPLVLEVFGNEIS

CC(COCC(C)OC(=O)c1ccccc1)OC(=O)c1ccccc1 (stereo not given)
inactive: Potency [2] | Potency [3] | outcome [4] | Potency [5] | max response [7] -22% | activity change % (negative = inhibition) [8] -7.07% | activation [9] 1.91% | max response [10] 0.577% | Potency [11] | max response [12] -9.83% | max response [13] -11.6% | Potency [14] | outcome [15]
-1.92%: max response [1]
-1.17%: max response [6]

COC(=O)C(C)Oc1ccc(Oc2ncc(C(F)(F)F)cc2Cl)cc1 (stereo not given)
-16.8%: max response [1]
inactive: Potency [2] | Potency [3] | outcome [4] | Potency [5] | max response [7] -74.4% | activation [16] -4.64% | activation [9] 0.251% | max response [10] 0.508% | Potency [11] | max response [12] -10.2% | max response [13] -21.9% | Potency [14] | max response [17] -3.2% | outcome [15]
5.42%: max response [6]

Cc1ccc(N)c(S(=O)(=O)O)c1
inactive: Potency [2] | Potency [3] | outcome [4] | Potency [19] | Potency [5] | activity change % (negative = inhibition) [8] -15.2% | activation [20] 0.0519% | activation [9] 8.24% | max response [10] -5.19% | max response [12] -14.4% | max response [13] -6.79% | Potency [14] | max response [17] 3.5% | outcome [15]
-0.582%: max response [18]
11.7%: max response [1]
1.46%: max response [6]

O=C(O)c1cc2ccccc2cc1O
inactive: Potency [3] | outcome [4] | Potency [19] | Potency [5] | max response [7] -6.59% | activity change % (negative = inhibition) [8] -1.94% | activation [20] 0.405% | max response [10] 7.01% | max response [12] -1.53% | max response [13] -12.6% | Potency [14] | max response [17] 0.928%
2.59%: max response [6]
18.1%: max response [18]

CCc1c(C(=O)O)c(=O)cnn1-c1ccc(Cl)cc1
inactive: Potency [2] | Potency [3] | outcome [4] | Potency [5] | max response [7] 7.37% | activity change % (negative = inhibition) [8] 4.34% | activation [16] 1.9% | activation [20] -0.428% | activation [9] 0.0279% | max response [10] 3.7% | Potency [11] | max response [12] -3.97% | max response [13] -15.5% | Potency [14] | max response [17] -1.29% | outcome [15]
48.3%: max response [1]
-1.3%: max response [6]

CCCCCCCCCCCCCCCCCC#N
1.68%: max response [1]
-14.7%: max response [18]
-8.8%: max response [6]
inactive: Potency [2] | Potency [19] | Potency [5] | activity change % (negative = inhibition) [8] 11.1% | activation [20] -1.03% | activation [9] 2.76% | max response [10] 3.6% | Potency [11] | max response [13] -12.8% | Potency [14] | max response [17] 2.15% | outcome [15]
